Compound activity (PubChem BioAssay)
In the library only some 12% were active in any assay of this set; here they are far more common.
HP1b binding inh: inhibitors of HP1-beta chromodomain binding to methylated histone tails; P83916; AlphaScreen HP1-beta / biotin-H3K9me3 peptide binding; Potency, µM (top dose mostly 114 µM), actives largely listed as inhibitors; 390,000 compounds, 0.56% hits; AID 540317; further: nearly all actives have a fitted effect of over 70% in size
Target sequence (P83916 whole entry, looked up): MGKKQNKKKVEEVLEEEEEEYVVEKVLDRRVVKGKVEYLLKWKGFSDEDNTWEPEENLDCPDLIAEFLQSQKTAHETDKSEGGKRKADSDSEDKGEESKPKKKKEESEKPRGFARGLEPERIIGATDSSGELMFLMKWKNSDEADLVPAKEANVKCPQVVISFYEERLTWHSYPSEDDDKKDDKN
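AlphaScreen: HP1-beta (50 nM) preformed 30 min with biotin-H3(1-18)K9me3 peptide (50 nM) in PBS pH 7.4, 0.01% Tween-20. Compound added for 30 min at RT, then streptavidin donor/nickel chelate acceptor beads (10 ug/mL) for 30 min.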
JMJD2A Tudor: JMJD2A Tudor domain (human) inhibition; O75164; Potency, µM (series often up to 114 µM), most hits filed as inhibitors; AID 504339; 390,000 compounds, 4.4% hits; AlphaScreen JMJD2A-Tudor / H3K4me3 peptide binding; further: nearly all actives have a fitted effect of over 50% in size
BAZ2B inh: BAZ2B (human) inhibition; Q9UIF8; AlphaScreen BAZ2B-H3K14Ac peptide displacement; Potency, µM (doses to about 114 µM), most hits filed as inhibitors; 360,000 compounds, 4.4% hits; AID 504333; further: nearly all actives have a fitted effect of over 60% in size
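AlphaScreen displacement of biotin-H3(5-23)K14Ac peptide (50 nM final) from BAZ2B (50 nM final) in PBS pH 7.4, 0.01% Tween-20; complex preformed 30 min RT, then compounds (top 110 uM) 30 min RT, beads 20 min dark.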
Sfp inh: blocks B. subtilis Sfp PPTase activity. Potency, µM, hits mostly inhibitors. Biochemical Sfp PPTase activity, qHTS. 310,000 compounds, 3.5% hits. Q9F4F7;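 further: the enzyme is Sfp with the accession as filed and its product quenches rhodamine fluorescence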
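Sfp 15 nM + cpd, 15 min RT; start w/ rhodamine-CoA 5 uM, BHQ-2-YbbR 12.5 uM (final); 50 mM Hepes pH 7.6, 10 mM MgCl2, 0.01% NP-40, 0.01% BSA; read 525/598 nm at 0 and 30 min.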
G9a inh: G9a (human) methyltransferase inhibition; Potency, µM (titrated, usually from 102 µM), most hits filed as inhibitors; Q96KQ7; 350,000 compounds, 8.8% hits; G9a H3K9 monomethylation, AlphaScreen, 2 h; further: nearly all actives have a fitted effect of over 75% in size
Target sequence (Q96KQ7 913-1193 limits assumed): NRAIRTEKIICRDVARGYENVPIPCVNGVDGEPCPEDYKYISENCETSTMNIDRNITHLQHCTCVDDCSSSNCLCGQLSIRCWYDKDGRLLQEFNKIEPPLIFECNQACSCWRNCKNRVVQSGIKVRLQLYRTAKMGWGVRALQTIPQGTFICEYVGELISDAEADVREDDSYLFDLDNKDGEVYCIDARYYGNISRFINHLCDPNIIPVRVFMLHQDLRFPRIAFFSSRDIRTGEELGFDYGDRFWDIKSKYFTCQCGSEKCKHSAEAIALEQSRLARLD
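Step 1: enzyme (final 20 nM) with compound, 15 min RT. Step 2: substrate peptide 500 nM and SAM 20 uM, 2 h RT. Step 3: anti-H3K9me1 antibody and AlphaScreen beads, 10 min, then plate read.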
PLK1 PBD inh: blocks phosphopeptide binding to human PLK1 polo-box domain. P53350. Plk1 PBD binding of FITC phosphopeptide, fluorescence polarization. Potency, µM, usual class: inhibitors. 360,000 compounds, 2.8% hits. AID 720504; further: series mostly up to about 57 µM; nearly all actives have a fitted effect of over 65% in size
A number is an active result; n = inactive; u = inconclusive; x = no result shown; ! = not active in a repeat; [ ] = another dose, or the depositor's remark. The call rests on the fitted dose curve; in most records, active means well fitted curve in the direction sought with a large enough effect; inconclusive means small, poorly fitted or top-dose-only effect, or another doubt; inactive means no such curve, though single readings can be large; an effect the other way counts as inactive or inconclusive.

SMILES	HP1b binding inh	JMJD2A Tudor	BAZ2B inh	Sfp inh	G9a inh	PLK1 PBD inh
Cc1c(NC(=O)C(C)(C)Oc2ccc(Cl)cc2)cccc1-c1nc2ncccc2o1	n	n	n	x	n	x
CCOc1ccc2c(c1)C(c1cccs1)=NNC(c1cccnc1)=N2	n	u	71µM	n	n	n
CCCSC1=C(C#N)C(c2cc(OC)ccc2OC)CC(=O)N1 (centres undefined)	n	n	n	n	n	n
COc1cc([N+](=O)[O-])cc(/C=N/NC(=O)C(C)Nc2cccc3ccccc23)c1O (centres undefined)	n	u	45µM	n	45µM	n
Nc1ccc(Sc2ccc([N+](=O)[O-])cc2)cc1	u	u	35.5µM	n	56.2µM	n
S=C(NCCc1ccc(Cl)cc1)NCc1ccco1	n	n	n	u	50.1µM	n
COc1ccc(CC(=O)NCc2nc3cccnc3n2Cc2ccc(F)cc2)cc1OC	n	n	n	x	n	x
C/C(=N/Nc1ccc(C)cc1)C1(C)N(O)C(C)(C)C(c2ccco2)=[N+]1[O-] (centres undefined)	n	n	u	n	7.08µM	n
CC1C2CCC(C2)C1OC(=O)c1ccccc1C(=O)O (centres undefined)	x	x	x	x	x	n
COc1ccc(N=C2S/C(=C\c3ccc(OCC(=O)O)cc3)C(=O)N2CCc2c[nH]c3ccccc23)cc1	17.8µM	8.91µM	14.1µM	u	n	u
CCOc1ccc(NC(=O)CCN2CCN(S(=O)(=O)c3cc(Cl)ccc3OC)CC2)cc1	n	n	n	n	u	n
CC1Cc2cc(S(=O)(=O)CCC(=O)Nc3ccc(Cl)cc3F)ccc2N1C(=O)C1CC1 (centres undefined)	n	n	n	x	n	x
O=C(COC(=O)C1CCN(S(=O)(=O)c2cccs2)CC1)c1cc2ccccc2o1	n	n	n	n	8.9µM	n
Cc1ccc(CONC(=O)/N=C/N(C)C)cc1	n	n	n	n	n[0.0925 µM]	n
Cc1ccc(S(=O)(=O)CC(=O)Nc2nc3ccccc3s2)cc1	n	n	n	n	n	n
O[C@@H]1[C@@H]2c3cc4c(cc3CN3CCC(=C[C@@H]1O)[C@H]23)OCO4	x	x	x	n	n[21.5 µM]	x
COc1cccc(C(=O)Nc2cccc(C(=O)OCc3cc(=O)n4nc(C(C)C)sc4n3)c2)c1	n	n	n	x	n	x
O=C(O)c1ccc2nc(-c3ccccc3)c(-c3ccccc3)nc2c1	n	n	n	n	n	n
COc1ccccc1NCc1cccn1-c1nnc(N2CCOCC2)s1	n	n	n	x	n	x
COc1ccc(N(C(C)C(=O)NN=C2CCCCCCC2)S(C)(=O)=O)cc1 (centres undefined)	n	n	n	n	n	27µM
Cc1cs/c(=N\N=C2CCCCC2)n1Cc1ccco1	u	u	45µM	n	u	n
COc1ccc(N2CCN(C(=O)CCNS(=O)(=O)c3ccc4c(c3)CCN4C(=O)C3CC3)CC2)cc1	n	n	n	x	u	x
CCOc1cc(N2CCOCC2)c(OCC)cc1NC(=O)CN1C(=O)NC2(CCCCCCC2)C1=O	n	n	n	n	n	n
Cc1c(Cl)cccc1-n1ncc(C(=O)NCCN2CCN(C)CC2)c1C1CCN(C(=O)OC(C)(C)C)CC1	n	n	n	x	n	x
Cc1[nH][nH]c(=O)c1C(c1ccccc1[N+](=O)[O-])C(C#N)C#N (centres undefined)	n	n	n	n	39.8µM	n
SMILES	HP1b binding inh	JMJD2A Tudor	BAZ2B inh	Sfp inh	G9a inh	PLK1 PBD inh
COC(=O)C1CCN(C(=O)COC(=O)C2CCN(S(=O)(=O)c3ccc(C)c(C)c3)CC2)CC1	n	n	n	x	n	n
CCCN1C(=O)/C(=c2\sc3nc(=O)c(Cc4ccc(C)cc4)nn3c2=O)c2ccccc21	u	u	u	20µM	x	30µM
COc1ccc(F)cc1S(=O)(=O)N1CCCN(S(=O)(=O)c2cc(F)ccc2OC)CC1	n	n[11.4 µM]	n	n	n[12.7 µM]	27µM
O=C(COc1ccccc1[N+](=O)[O-])N1CCCc2ccccc21	n	n	n	n	70.8µM	n
Cc1ccc(C)c(-n2c(-c3ccc4c(c3)OCO4)n[nH]c2=S)c1	n	25µM	u	n	4µM	n
O=C(NNc1nc(=O)c2cccnc2s1)c1ccccc1O	n	50µM	x	n	50µM	27µM
CC(C)Sc1ncc(Cl)c(C(=O)Nc2nc3ccc(S(C)(=O)=O)cc3s2)n1	n	n	n	x	n	x
COc1ccc(S(=O)(=O)N2CCOCC2)cc1NC(=O)CCNC(=O)c1ccc([N+](=O)[O-])cc1	n	n	n	x	3.5µM	n
C/C(=N\Nc1nnc(C)c(=O)[nH]1)C(=O)O	n	u	13µM	n	n[2.33 µM]	n
COc1ccc2c(c1)C(c1ccccc1OC)CC(=O)O2 (centres undefined)	x	x	x	n	35.5µM	x
Cc1c(NC(=O)COC(=O)c2c3c(nc4ccccc24)CCCC3)c(=O)n(-c2ccccc2)n1C	n	n	n	n	n	n
O=C(CNS(=O)(=O)c1ccccc1)N/N=C\c1ccc(Cl)cc1	u	n	n	n	n	23.8µM
C/C(=N\Nc1ccc(C)c(Cl)c1)c1cccnc1	n	n	n	n	11.2µM	n
COc1cc(/C=C2\C(=N)N3N=C(S(=O)(=O)CC(C)C)SC3=NC2=O)ccc1OC(=O)c1ccco1	x	x	n	n	n	x
CCC1=NN2C(=N)/C(=C\c3ccc(OCc4cc(=O)n5nc(CC)sc5n4)c(OC)c3)C(=O)N=C2S1	n	u	79.4µM	n	u	u
C#CCOCCOCCOCCNc1nc(N2CCN(C(=O)[C@H]([C@@H](C)CC)n3cc(CCCN=C(N)N)nn3)CC2)nc(N2CCN(C(=O)[C@H]([C@@H](C)CC)n3cc(CCCN=C(N)N)nn3)CC2)n1	x	x	u	n	20µM	x
C=CCc1cc(OC)ccc1OCCN1CC(C)OC(C)C1 (centres undefined)	u	5.01µM	28.2µM	56.2µM	7.08µM	n
CN1/C(=C\C(=S)NC(=O)c2cccc(Br)c2)C(C)(C)c2ccccc21	u	20µM	10µM	u	14µM	n
Cc1ccc(/C(O)=C/C(=O)C(=O)NNC(=O)C(O)(c2ccccc2)c2ccccc2)cc1	n	u	50µM	n	n	n
CC(C)(C)C1CCC(=O)N(CCC#N)CC1 (centres undefined)	n	n	n	n	n	n
Cc1c(N2C(=O)c3ccccc3C2=O)c(=O)n(-c2ccccc2)n1C	n	n	n	n	n	n
CC(=O)CNc1ccc(S(=O)(=O)N/N=C/c2ccccc2)cc1	n	n	n	n	6.31µM	u
COC(=O)c1ccc(C(=O)OC)c(NC(=O)CSc2cccc[n+]2[O-])c1	u	45µM	n	n	x	24µM
CN1CCN(c2ncc3ncc(=O)n(CCC#N)c3n2)CC1	x	x	x	n	n[0.501 µM]	x
CCOC(=O)C1=C(CC)OC(N)=C(C#N)C1c1ccc(OC)c(OC)c1OC (centres undefined)	n	n	n	n	u	n
COc1ccc(NC(=O)C(OC)c2ccccc2)cc1Cl (centres undefined)	n	n	n	n	n	n
